Data on 40 molecules can be found in PubChem BioAssay (Tox21).

Structures are written as SMILES. Values joined by “and” are separate entries in the source; they are usually repeats but may differ in a detail not shown here. Equal entries are not always repeated. Results filed as inconclusive are left out. A structure can be active in one record and inactive in another. Active and inactive are the calls of the source. Calls follow the shape of the dose curve; as a rule, active = well fitted activation curve with a large enough effect in the repeat runs; inconclusive = weak or mixed curves; inactive = flat fitted curve, though single readings scatter.
% is scaled to controls: 0 for no effect and ±100 for the full control effect; potency is read from the fitted curve at half-maximal effect.

The assay can be described thus: A CellTox Green Cytotoxicity Assay to monitor cytotoxicity in HEK293 cells - 40 hour (AID 1224871). Also: nearly all actives have a fitted effect of over 45% in size. The conditions noted are these: CellTox Green fluorescence; series mostly up to 76.8 µM; cytotoxicity increase: at the top concentration. From the text:
National Center for Advancing Translational Sciences [NCATS]
NIH Chemical Genomics Center [NCGC]
U.S. Environmental Protection Agency [EPA]
National Institutes of Environmental Health Sciences [NIEHS]
National Toxicology Program [NTP]
Cell-based models are critical for drug discovery. Determining the natural cytotoxic effects resulting from test compounds is an essential research activity. A CellTox Green Cytotoxicity Assay to monitor cytotoxicity in real time of continues cell culture during 40 hours of the compound treatment was used to screen Tox21 10K library compounds in Hek293 cells. CellTox Green Cytotoxicity Assay is a nonlytic, homogeneous, biofluorescent method to measure cytotoxicity in cell culture after experimental manipulation. The assay system uses a proprietary asymmetric cyanine dye that is excluded from viable cells but preferentially stains the dead cell's DNA. […] Viable cells produce no appreciable increases in fluorescence. Therefore, the fluorescence signal produced by the binding interaction with dead cell DNA is proportional to cytotoxicity.
The mixture of Hek293 cell suspension and reagents were dispensed at 600cells/6 ul/well in 1536-well tissue culture treated black solid bottom plates using a Multidrop dispenser. After the assay plates were incubated at a 37 C/5% CO2 incubator for 5 hours, 23 nL of compounds dissolved in DMSO, positive and negative controls was transferred to the assay plate by a pintool work station. The plates were incubated at 37 C for 40 hours. The fluorescence intensity were measured at 0h, 8h, 16h, 24h, 32h and 40h time points using ViewLux plate reader during compound treatment.
On to `Cc1onc(-c2ccccc2Cl)c1C(=O)N[C@@H]1C(=O)N2[C@@H]1SC(C)(C)[C@@H]2C(=O)O`, for which the “cytotoxicity increase” value is -10.5% [at 35.3 µM] (inactive).

Consider `CNCc1cc(F)ccc1Oc1ccc(Cl)c(Cl)c1`, for which the Potency is 49 µM (active). For `CO[Si](CCCNc1ccccc1)(OC)OC`, the “cytotoxicity increase” value was 2.45% (inactive). With `C/C(=C(/OCCOc1ccc(Cl)cc1)c1ccc(Cl)cc1Cl)n1ccnc1`, the “cytotoxicity increase” value was -12.6% [at 35.3 µM] (inactive). Turning to `Cc1ccc(O)c(C(C)(C)C)c1`, the Potency was 43.6 µM (active). Regarding `C=CC(=O)OCCn1c(=O)n(CCOC(=O)C=C)c(=O)n(CCOC(=O)C=C)c1=O`, the Potency is 21.9 µM (active). With `N#CC1(c2ccc(F)cc2)CCC(=O)CC1`, the “cytotoxicity increase” value is 3.19% [at 35.3 µM] (inactive).

With `O=C(O)c1ccc(Cl)c(Cl)c1`, the “cytotoxicity increase” value was -7.02% (inactive). `O=C(Nc1ccc(Oc2ccc(Cl)cc2)c(Cl)c1)c1cc(I)cc(I)c1O`: the “cytotoxicity increase” value is 7.48% [at 35.3 µM] (inactive). Consider `CCCCCCCCOc1ccccc1C(=O)Nc1ccc(C(=O)OCC[N+](C)(CC)CC)cc1`, for which the Potency was 26.8 µM (active). As for `CC(C)(C)NC(=O)[C@@H]1C[C@@H]2CCCC[C@@H]2CN1C[C@@H](O)[C@H](Cc1ccccc1)NC(=O)[C@H](CC(N)=O)NC(=O)c1ccc2ccccc2n1`, the Potency was 55.7 µM (active). Regarding `CNC(=O)c1ccccc1`, the “cytotoxicity increase” value was -1.69% (inactive). For the molecule `CCCC(=O)OC[C@@H](OC(=O)CCC)[C@@H](OC(=O)CCC)[C@H](Cn1c2nc(=O)[nH]c(=O)c-2nc2cc(C)c(C)cc21)OC(=O)CCC`, the Potency was 21.3 µM (active).

For the molecule `C[C@@H](NCCCc1cccc(C(F)(F)F)c1)c1cccc2ccccc12`, the Potency was 23.9 µM (active).

On to `O=C(NO)C1(NS(=O)(=O)c2ccc(Oc3ccc(F)cc3)cc2)CCOCC1`, for which the “cytotoxicity increase” value is 2.84% (inactive).

As for `CC(C)(C)CC(C)(C)c1ccc(O)c(Cc2ccc(Cl)cc2Cl)c1`, the Potency was 23.9 µM (active).

As to `CC(C)C(C)(C)C(C)(C)C(C)(C)S`, the “cytotoxicity increase” value was -0.0773% (inactive).

`[O-][n+]1ccccc1SSc1cccc[n+]1[O-]`: the Potency was 1.31 µM (active). `OCCN(CCO)c1nc(N2CCCCC2)c2nc(N(CCO)CCO)nc(N3CCCCC3)c2n1`: the Potency was 19 µM (active). For the molecule `OCCCCCCCCCCCCBr`, the “cytotoxicity increase” value is -1.14% (inactive).

With `CCCCCOC(=O)CCCC`, the “cytotoxicity increase” value is 0.847% (inactive). Consider `CCCCCCCCCCCCCC[P+](CCCC)(CCCC)CCCC` (tested in a mixture with another compound), for which the Potency is 15.6 µM (active). Take `Cc1cc(=O)oc2cc(N(C)C)ccc12`: the “cytotoxicity increase” value was -2.79% (inactive).

Take `CN(C)C(=O)C1(N2CCCCC2)CCN(CC[C@@]2(c3ccc(Cl)c(Cl)c3)CN(C(=O)c3ccccc3)CCO2)CC1`: the Potency was 28.9 µM (active).

Turning to `Clc1ccc(C(Cn2ccnc2)OCc2ccc(Sc3ccccc3)cc2)c(Cl)c1` (stereo not given), the “cytotoxicity increase” value is -1.16% [at 35.3 µM] (inactive). For `O=c1cc(-c2ccc(O)cc2)oc2cc(O)cc(O)c12`, the Potency result was “inactive and 43.6 µM (active)”. On to `Cc1ccc(-n2nc(C(C)(C)C)cc2NC(=O)Nc2ccc(OCCN3CCOCC3)c3ccccc23)cc1`, for which the “cytotoxicity increase” value is -15.3% [at 35.3 µM] (inactive). `O=C(OCC1CO1)C1CCCCC1C(=O)OCC1CO1` (stereo not given): the “cytotoxicity increase” value is -17.6% (inactive). Same read-out and setting: next, `C[n+]1ccn(Cc2ccccc2)c1`: -8.99% (inactive). With `O=C(Nc1cccc(Cl)c1)OCC#CCCl`, the Potency was 43.6 µM (active). On to `O=C(NOCC1CC1)c1ccc(F)c(F)c1Nc1ccc(I)cc1Cl`, for which the “cytotoxicity increase” value was -3.26% [at 35.3 µM] (inactive). On the same count and under the same terms, as for `CCN(Cc1cccnc1)C(=O)c1cccc(Cl)c1[C@]1(C)C(=O)N(Cc2ccc(OC)cc2OC)c2ccc(Cl)cc21`, the figure is 4.62% (inactive). As to `OC1(c2ccc(Cl)c(C(F)(F)F)c2)CCN(CCCC(c2ccc(F)cc2)c2ccc(F)cc2)CC1`, the Potency is 21.3 µM (active). Regarding `Clc1ccc2nsnc2c1NC1=NCCN1`, the “cytotoxicity increase” value was -21.4% [at 35.3 µM] (inactive). Consider `O=C1c2ccccc2Cc2ccccc21`, for which the “cytotoxicity increase” value was 6% (inactive).

Turning to `CCN(C(=O)c1cc(C)cc(OC[C@H](C)Nc2ccncc2)c1)C(C)C`, the “cytotoxicity increase” value is -9.63% [at 35.3 µM] (inactive).

With `CCOc1ccc2nc3cc(N)ccc3c(N)c2c1`, the Potency was 21.3 µM (active). For `CCCCCCCCCCCCc1ccc(O)cc1`, the Potency was 49 µM (active). `CC(C)(C)C(=O)OCOC(=O)C1N2C(=O)CC2S(=O)(=O)C1(C)C` (stereo not given): the “cytotoxicity increase” value was 7.62% [at 35.3 µM] (inactive). Consider `CCN(CC)CCCC(C)Nc1c2ccc(Cl)cc2nc2ccc(OC)cc12` (stereo not given), for which the Potency was 6.01 µM (active).
